# PfHsp90 yeast 2 = reduces growth (ATP signal) of yeast expressing P. falciparum Hsp90; 310,000 compounds, 0.32% hits; S. cerevisiae expressing PfHsp90, BacTiter-Glo ATP, 48 h; yeast lacking PDR1 and PDR3 efflux regulators; inhibition, % at 9.4 µM; AID 504621;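 active = every replicate shows inhibition above about 80%, whatever the replicate mean, limit read from the data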;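 note: 0% = DMSO neutral controls and 100% = 20 µM radicicol positive controls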
# tim10-1 inh = growth inhibitors of tim10-1 mutant yeast. 330,000 compounds, 2.2% hits. S. cerevisiae tim10-1 ts strain growth, BacTiter-Glo, 24 h. inhibition, % at 20 µM;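 active = inhibition of at least 40%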;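 note: mutant grown at 25 °C; 0% = DMSO wells with yeast and 100% = wells holding no yeast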
# SKKanGAS inh = SKKanGAS growth inhibition | 300,000 compounds, 1.3% hits | AID 1662 | inhibition, % at 7.5 µM | S. pyogenes SKKanGAS, kanamycin growth, BacTiter-Glo, 6 h;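 active = mean replicate score, as percent of positive control median, at least 50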;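 note: strain carries kanamycin resistance gene driven by streptokinase promoter and grows in 40 µg/ml kanamycin; loss of luminescence reflects streptokinase promoter inhibition or plain growth inhibition; 0% = median of DMSO wells and 100% = positive control at its reference dose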
# TIM10 inh = growth inhibitors of TIM10 yeast strain | inhibition, % at 10 µM | 330,000 compounds, 1.4% hits | S. cerevisiae TIM10 strain growth, BacTiter-Glo luminescence, 24 h;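 active = inhibition of 40% or more at the single tested concentration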;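 note: wild-type TIM10 isogenic control strain grown at permissive 25 °C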
# tim23-1 inh = growth inhibitors of tim23-1 mutant yeast | S. cerevisiae tim23-1 growth, BacTiter-Glo luminescence, 24 h | inhibition, % at 20 µM | 330,000 compounds, 1.3% hits | AID 463212;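 active = growth inhibition of the mutant yeast at or above 50%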;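 note: temperature-sensitive mutant grown at 25 °C; plate controls were DMSO-treated mutant yeast for no effect and medium wells lacking yeast for full effect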
# tim10-1 conf = tim10-1 yeast growth inhibition, confirmed; shares compounds with tim10-1 inh; S. cerevisiae tim10-1 ts strain growth, BacTiter-Glo, 24 h; inhibition, % at 20 µM; 7,400 compounds, 56% hits;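 active = inhibition of yeast growth at or above a set limit in either of two repeat tests at 20 µM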;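 note: tim10-1 mutant grown at permissive 25 °C to find synthetic lethal compounds; 0% = DMSO yeast wells and 100% = medium wells without yeast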
# Numbers without * were called inactive; ? = inconclusive; · = no result shown. Hits are enriched below; roughly 4.4% of the tested compounds scored in any of these assays.
SMILES,PfHsp90 yeast 2,tim10-1 inh,SKKanGAS inh,TIM10 inh,tim23-1 inh,tim10-1 conf
CSc1ccccc1NC(=S)Nc1cccc(C(F)(F)F)c1,13.3,11.6,8.2,6.0,-2.4,·
COc1ccc(Cl)cc1NC(=O)CN1CCC(n2nnc3cc(C)ccc32)CC1,21.9,40.0,?,17.4,31.4,16.2
O[C@@H]([C@H](O)[C@H](O)CBr)[C@H](O)CBr,-2.8,0.4,-1.2,3.2,3.1,·
Cc1noc(C)c1C(=O)Nc1nnc(-c2ccccc2)s1,-3.7,4.2,2.1,-11.8,9.1,·
O=C1C=C(O)c2c(O)cc(O)c(O)c2C1=O,13.6,7.7,22.3,-17.6,21.9,·
Cc1ccc(NC(=O)CSc2nnc(NC(=O)C(C)C)s2)c(C)c1,-6.1,-1.3,-1.6,7.0,4.6,·
CCC(C)c1ccc(NC(=O)Nc2cccnc2)cc1 (centres undefined),-9.3,43.3*,-19.1,26.0,36.0,33.5*
O=C(Nc1nc(-c2cc(Cl)sc2Cl)cs1)c1ccccc1,·,44.1*,21.7,25.5,40.2,28.3
CCOc1ccc(C(=O)CCC(=O)N2CCN(S(=O)(=O)c3cccc(F)c3)CC2)cc1,-7.3,14.3,·,8.5,28.9,·
CC(C)(C)c1ccc(NC(=O)CNC2CCCc3ccccc32)cc1 (centres undefined),21.2,41.7*,-10.8,22.3,6.6,16.0
Cc1cc(N2CCCCC2)nc(SCc2ccc(C#N)cc2)n1,9.5,47.3*,-2.6,32.8,39.5,27.8
Cc1c(Cl)cccc1N=c1c([N+](=O)[O-])nn(-c2ccccc2)n1O,7.8,12.8,6.9,8.2,13.0,·
COc1ccc(/C=C/C(=O)O/N=C(\N)c2ccccc2)cc1OC,5.6,-0.2,-3.0,15.0,18.2,·
Cc1cc(C)c(NS(=O)(=O)c2cccc3cccnc23)c(C)c1,33.5,22.5,5.9,13.9,27.1,·
N/C(=N\OC(=O)COc1ccc2ccccc2c1Br)c1cccnc1,·,-3.4,17.8,7.9,12.9,·
O=C(c1cc(COc2ccc(F)cc2Cl)on1)N1CCCC(OCc2cccnc2)C1 (centres undefined),19.4,44.4*,-9.6,8.0,19.9,26.0
COc1ccc(C)c2sc(N(CCN(C)C)C(=O)c3ccc4ccccc4c3)nc12,-28.2,44.1*,9.0,33.2,28.0,25.9
COc1cccc(/C=C2\N=C(C3CCCCC3)OC2=O)c1OC,·,47.4*,4.2,35.1,31.5,33.2*
Cc1ccc(-c2csc(=S)n2CC(=O)OCC(=O)NC(C)C(C)C)cc1 (centres undefined),11.5,25.8,-4.5,23.0,24.6,·
CC(C)(C)NC(=O)C(c1ccncc1)N(Cc1ccco1)C(=O)c1ccc(-c2ccccc2)[nH]1 (centres undefined),·,52.2*,-4.0,25.0,35.2,41.9*
CSCc1ccc(C(=O)NC2CC(C)(C)Cc3c2cnn3-c2ccc(F)cc2)o1 (centres undefined),19.2,40.9*,0.7,24.7,38.4,13.2
COc1ccccc1NC(=O)Cn1c2ccccc2c2nc3n(c(=O)c21)CCS3,·,42.0*,1.5,6.9,-2.0,20.1
Cc1ccccc1C(=O)NC(=S)Nc1ccccc1N1CCCC1,-3.6,50.6*,10.0,37.2,46.8,37.2*
CSc1nnc(-c2cccc(NC(=S)NN)c2)o1,-1.2,49.0*,-14.1,34.2,5.4,9.1
CN1C(=O)/C(=C\c2ccccc2F)Sc2ccc(C(=O)NC3CCN(Cc4ccccc4)CC3)cc21,-5.4,42.7*,83.2*,-13.6,12.0,-49.7
SMILES,PfHsp90 yeast 2,tim10-1 inh,SKKanGAS inh,TIM10 inh,tim23-1 inh,tim10-1 conf
COc1ccc(Nc2nc(N)nc(CN3CCOCC3)n2)cc1,-22.5,16.6,7.6,-8.5,-3.8,·
CN1CCN(c2ccccc2NC(=O)c2ccc(-c3cccc(Cl)c3)o2)CC1,21.8,59.8*,8.9,35.7,44.2,46.6*
Cc1ccc2c(c1)C(O)(CC(=O)/C=C/C=C/c1ccccc1)C(=O)N2 (centres undefined),-5.1,40.4*,-8.8,-4.0,29.6,28.4*
Cc1nnc(NC(=O)c2cccc(S(=O)(=O)N3CCCC3)c2)s1,-13.5,2.3,0.8,-3.8,6.2,·
O/N=C/c1cc(Br)ccc1OCc1cccc(F)c1,-27.3,18.1,3.9,13.4,2.9,·
Cc1nn(-c2ccccc2)c2c1c(C)c(CCC(=O)N1CCOCC1)c(=O)n2C,-22.1,40.7*,6.9,12.0,31.1,13.9
O=C(NNc1c2ccccc2nc2ccccc12)c1ccc(Cl)cc1,-49.3,26.4,-0.2,17.2,11.6,·
O=C(Nc1ccc(CN2CCOCC2)cc1)c1ccc(-c2cc(Cl)ccc2Cl)o1,7.8,44.0*,10.4,14.2,10.6,28.5
COCCCNC(=S)N1CCN(c2nc(-c3ccccc3)cs2)CC1,-25.5,40.0*,4.6,5.8,35.7,13.4
CCOC(=O)c1sc(NCc2ccco2)c(-c2nc3ccccc3s2)c1N,-12.9,31.5,2.5,19.6,26.2,·
COc1ncccc1C(=O)NC1CCCc2c1cnn2-c1cc(C)cc(C)c1 (centres undefined),-8.7,48.1*,5.2,21.3,20.6,7.6
CCOC(=O)NC1(NC(C)C)Oc2ccccc2O1,-0.1,11.8,6.9,19.8,14.3,·
O=C(CSc1nc(C(F)(F)F)cc(=O)[nH]1)Nc1cccc2ccccc12,-12.7,-4.3,8.2,-3.5,13.4,·
Cc1cccc(CN2CCCC(C(=O)N3CCc4ccccc4C3)C2)c1 (centres undefined),-8.4,12.9,1.2,16.6,0.4,·
O=[N+]([O-])c1ccc(Cl)c2c1C1C=CCC1C(c1ccccn1)N2 (centres undefined),9.2,39.2,9.8,30.3,21.8,·
Cc1ccccc1OCCOC(=O)c1cc(S(=O)(=O)N2CCCCC2)ccc1N1CCOCC1,·,5.1,·,10.3,13.6,·
COc1ccc(-n2ncc3c2CC(C)(C)CC3NC(=O)c2oc(C)cc2C)cc1 (centres undefined),-29.4,44.2*,1.0,13.7,36.3,10.8
COc1ccccc1Nc1cc(C)nc(Nc2ccccc2OC)n1,-16.8,40.3*,·,34.0,42.0,23.8
CCOc1ccc(N2C=Nc3ccc(OCC)cc3C2)cc1,25.8,42.3*,-6.9,-1.1,32.6,24.6
CNc1cnn(-c2ccccc2)c(=O)c1Cl,-17.9,-5.5,-1.7,-0.2,30.4,·
O=C1C2C3C=CC(CC3)C2C(=O)N1c1ccc(F)cc1 (centres undefined),-4.4,-5.1,7.5,-13.0,-8.7,·
COc1ccc(-c2nc(-c3cccs3)c(-c3cccs3)[nH]2)cc1OC,-5.9,49.9*,67.6*,35.6,7.1,35.9*
Cc1c(C(=O)NCCSc2ccc(Cl)cc2)cccc1[N+](=O)[O-],-18.6,41.3*,0.9,29.8,38.3,37.0*
CCOc1cc(/C=C2\C(=O)ON=C2c2ccccc2)cc(Br)c1O,-8.1,45.2*,9.4,11.6,48.3,30.1*
COc1ccc(N(CCN2C(=O)c3ccccc3C2=O)C(=O)c2cccc([N+](=O)[O-])c2)cc1,-16.1,40.0,1.1,34.7,48.6,35.3*
CCN(CC)S(=O)(=O)c1ccc(NC(=O)CSc2nnc(-c3cccc(OC)c3)n2C)cc1,15.4,10.4,7.3,3.6,-10.5,·

# Screening data deposited in PubChem BioAssay by several laboratories.
